In the library only some 12% were active in any assay of this set; here they are far more common.
CHX counter = Cycloheximide Counterscreen for Small Molecule Inhibitors of Shiga Toxin; cell reporter, cycloheximide protein synthesis inhibition counterscreen; max response, %; 300,000 tested, 12% active; AID 2314, 2010; in the data active = max response mostly above about 13%, no sharp cut-off; inactive = mostly below about 14%; also: read at 38.3 µM for the half of the compounds with a filed dose; 0% is about no effect
Lassa entry inh = qHTS for Inhibitors of binding or entry into cells for Lassa Virus | Lassa virus pseudotype entry inhibition, cell reporter | Potency, µM (series often up to 37.9 µM), inactives show at the top dose activity change, negative = inhibition, most hits filed as inhibitors | 300,000 tested, 1.2% active | AID 540256, 2011; calls by dose curve; tested in HEK293 cells; also: potency is read from the fitted curve at half-maximal effect; % is scaled to controls: 0 for no effect and ±100 for the full control effect; nearly all actives have a fitted effect of over 50% in size
Shiga toxin inh = A qHTS for Small Molecule Inhibitors of Shiga Toxin; Vero cells, Shiga toxin protein synthesis inhibition reporter; 290,000 tested, 9.2% active; inhibition, % at 38.7 µM; in the data active = inhibition mostly above about 28%, no sharp cut-off; inactive = mostly below about 43%; also: 0% is about no effect
MARV entry inh = qHTS for inhibitors of binding or entry into cells for Marburg Virus | Marburg virus pseudotyped entry inhibition, cell reporter | Potency, µM (series often up to 37.8 µM), inactives show at the top dose activity change, negative = inhibition, actives largely listed as inhibitors | 300,000 tested, 1.8% active; calls by dose curve; tested in HEK293 cells; also: potency is read from the fitted curve at half-maximal effect; % is scaled to controls: 0 for no effect and ±100 for the full control effect
* marks the source's active call; other numbers are inactive results; [ ] = dose if it differs, or a comment.

CC(C)CCNC(=O)CSc1nc2ccsc2c(=O)n1NC(=O)c1ccccc1 was read as CHX counter 26*, Lassa entry inh 16%, Shiga toxin inh 13 and MARV entry inh 11%.
`CC1=CC(=NOC(=O)/C=C/c2ccccc2)C=C(C)C1=O` gave CHX counter 13*, Lassa entry inh 5%, Shiga toxin inh 23 and MARV entry inh -13%[46.1 µM].
CCN(Cc1ccccc1)Cc1ccc(OCc2ccccc2)cc1 was read as CHX counter 15* and Shiga toxin inh 26.
Cc1ccc(C(=O)C(C)N2C(=O)NC(C)(c3ccccc3)C2=O)cc1 (centres undefined) was read as CHX counter -1, Shiga toxin inh -7 and MARV entry inh 3%[46.1 µM].
Screening Nc1nc(CSc2nc3ccccc3s2)nc(N2CCOCC2)n1 returned CHX counter 15*, Lassa entry inh -4%, Shiga toxin inh 36 and MARV entry inh 4%.
O=C(Cn1cc2c(n1)CCCC2)Nc1ccccc1Cl was read as CHX counter -2 and Shiga toxin inh 16.
Screening CCOC(=O)c1c(NC(=O)c2ccccc2N(C)S(=O)(=O)c2ccccc2)sc2c1CCCC2 returned CHX counter -6, Lassa entry inh inconclusive, Shiga toxin inh -9 and MARV entry inh -20%.
Cc1cc(NC(=O)c2ccc(Cl)cc2Cl)no1 was read as CHX counter 42*.
c1ccc(SCCN2CCN(c3ccccc3)CC2)cc1 was read as CHX counter 13* and Shiga toxin inh 45.
For Cc1ccc(OCc2ccc(C(=O)Nc3nccs3)o2)cc1 the results were CHX counter 4, Lassa entry inh -6%, Shiga toxin inh 30 and MARV entry inh 6%.
For Cc1oc2cc(Br)c(O)c(Br)c2c1-c1ccccc1 the results were CHX counter 18*, Lassa entry inh 3%, Shiga toxin inh 59* and MARV entry inh inconclusive.
CCN1CCc2c(sc(NC(=S)NC(=O)c3ccc(Cl)cc3)c2C(N)=O)C1 was read as CHX counter -2, Lassa entry inh 15%, Shiga toxin inh 5 and MARV entry inh 2%[14.2 µM].
For Cc1ccc(C(=O)NC2CCS(=O)(=O)C2)cc1S(=O)(=O)N1CCCCCC1 (centres undefined) the results were CHX counter -5, Lassa entry inh 12%, Shiga toxin inh -1 and MARV entry inh 12%[46.1 µM].
Screening COc1cccc(Nc2nc(-c3sc(N)nc3C)cs2)c1 returned CHX counter 23*, Lassa entry inh 30%, Shiga toxin inh active and MARV entry inh inconclusive.
Screening CC(C)N=c1scc(-c2cccs2)n1/N=C/c1ccc(O)c(O)c1O returned CHX counter 16*, Lassa entry inh inconclusive, Shiga toxin inh 60* and MARV entry inh inconclusive.
`O=C(CSc1nc2ccccc2o1)c1ccccc1` gave CHX counter 47*, Lassa entry inh -13%, Shiga toxin inh active and MARV entry inh inconclusive.
Screening COc1ccc(-c2cn(CC3CCCCC3)nn2)cc1 returned CHX counter 16* and Shiga toxin inh 17*.
For COc1ccc(NC(=O)Cn2nc(C)c3c(C)n(-c4ccccc4)nc3c2=O)cc1OC the results were Lassa entry inh -5%[46.1 µM].
Screening Cc1cc(C)cc(OCC(=O)O/N=C(\N)c2ccccc2Cl)c1 returned CHX counter 16, Shiga toxin inh 32 and MARV entry inh 0%.
For N#Cc1nc(COc2ccc(F)cc2)oc1N1CCCCC1 the results were CHX counter 27*, Lassa entry inh 5%, Shiga toxin inh 65 and MARV entry inh 21%.
For Cc1ccc(NC(=O)c2sc3nc(-c4cccs4)ccc3c2N)cc1F the results were Lassa entry inh -6%[46.1 µM] and MARV entry inh 8%[46.1 µM].
`Cc1ccc(Cc2cnc(NC(=O)C3CCCO3)s2)cc1` (centres undefined) gave CHX counter 34*, Lassa entry inh inconclusive, Shiga toxin inh 138* and MARV entry inh inconclusive.
For COc1ccc(CNCc2ccco2)cc1OCc1ccccc1 the results were CHX counter 41*, Lassa entry inh -8%, Shiga toxin inh 90* and MARV entry inh -28%.
COc1ccc2c(c1OC)C(=O)N(c1ccc(C)cc1)C2 was read as CHX counter 54*, Lassa entry inh inconclusive, Shiga toxin inh 86* and MARV entry inh inconclusive.
Screening Cc1cc2n(n1)CCCN2C(=O)Nc1ccccc1F returned Lassa entry inh 26%[46.1 µM].
CN1CCN(c2ccccc2NC(=O)c2cc3c(s2)-c2ccccc2OC3)CC1 was read as CHX counter -6 and Shiga toxin inh -7.
O=C(Nc1ccc2oc(-c3cccnc3)nc2c1)c1ccc(Br)o1 was read as CHX counter -4, Lassa entry inh 4%, Shiga toxin inh -6 and MARV entry inh -11%.
For Cc1nc(NC(=O)/C=C/c2ccccc2)n[nH]1 the results were CHX counter 15*, Lassa entry inh inconclusive, Shiga toxin inh 22 and MARV entry inh inconclusive.
For COc1cc(C(=O)Nc2nc(-c3cccs3)cs2)cc(OC)c1OC the results were CHX counter 8, Lassa entry inh 10µM*, Shiga toxin inh -9 and MARV entry inh 18µM*.
`O=C(Nc1ccc(OC(=O)c2ccco2)cc1)c1ccco1` gave CHX counter 18, Lassa entry inh 10%, Shiga toxin inh 32* and MARV entry inh 25%.
For COc1ccccc1CCNC(=O)C(=O)NCC1OCCN1S(=O)(=O)c1ccccc1 (centres undefined) the results were CHX counter 1 and Shiga toxin inh -5.
C=CCC1(CC=C)CCCN1C(=O)c1cc(COc2cncc(Cl)c2)on1 was read as CHX counter 36* and Shiga toxin inh 35*.
For CCc1ccc(CC(=S)N2CCOCC2)cc1 the results were CHX counter 26* and Shiga toxin inh 62*.
COc1ccc(C(=O)Nc2nc3n(n2)C(c2ccc(Cl)cc2)C=C(c2ccccc2)N3)cc1OC (centres undefined) was read as Lassa entry inh -19%[46.1 µM] and MARV entry inh inconclusive.
COCCN(C(=O)Nc1ccccc1OC)c1nc2ccccc2s1 was read as CHX counter 26* and Shiga toxin inh 30*.
For C=CC[C@@H]1C=C[C@H](ON=C[C@@H](N[S+](=O)([O-])c2ccc(C)cc2)[C@H](C)C=CCC(=O)OC)[C@H](CO)O1 the results were MARV entry inh -14%[14.2 µM].
O=C(COC(=O)c1ccc2ncsc2c1)Nc1ccc(OC(F)(F)F)cc1 was read as Lassa entry inh 1% and MARV entry inh 6%[46.1 µM].
CC(=O)c1ccc(NS(=O)(=O)c2ccc(N/C=C/C(=O)c3ccc(F)cc3)cc2)cc1 was read as CHX counter 53* and Shiga toxin inh 81*.
For Cc1nc2sc(-c3ccccc3)nn2c(=O)c1Br the results were CHX counter 56*, Lassa entry inh 0%, Shiga toxin inh 94* and MARV entry inh 9%.
`CN(Cc1ccccc1)C(=O)c1ccccc1N(C)S(=O)(=O)c1ccccc1` gave Lassa entry inh inconclusive and MARV entry inh -10%[46.1 µM].
For CCOC(=O)c1sc2nccc(N(C)C)c2c1N=CNOC the results were CHX counter -5, Lassa entry inh 8%, Shiga toxin inh -19 and MARV entry inh 3%.
`Cc1ccc(-n2nc(CO)c(C(=O)NC(C)CCCc3ccccc3)n2)cc1C` (centres undefined) gave Lassa entry inh inconclusive and MARV entry inh -11%[46.1 µM].
Screening O=c1[nH]c2ccccc2nc1-c1ccc(Cl)cc1 returned CHX counter 18*, Lassa entry inh inconclusive, Shiga toxin inh 52* and MARV entry inh 10%[46.1 µM].

Source: PubChem BioAssay (National Center for Advancing Translational Sciences (NCATS))
